Screen size: about 290,000 compounds; about 27,000 (9.3%) were called active. Cut-off read from the data, not from the text of the source: active = inhibition mostly above about 28% (no sharp cut-off); inactive = mostly below about 43%. Only a selection was taken, and actives are over-represented in it overall.
Assay: A qHTS for Small Molecule Inhibitors of Shiga Toxin; note: 0% is about no effect
Conditions: Vero cells, Shiga toxin protein synthesis inhibition reporter; at 38.7 µM, stronger effect = higher value

| SMILES | inhibition |
| --- | --- |
| CC1CN(S(=O)(=O)c2cccc(C(F)(F)F)c2)CN1C(=O)N1CCOCC1 (stereo unspecified) | 29.9% (inactive) |
| COc1cccc2cc(/C(C)=N/NC(=O)c3ccco3)oc12 | 32.4% (inactive) |
| O=C(Cn1c(NCCO)nc2ccccc21)c1ccc(Cl)cc1Cl | -8.74% (inactive) |
| COc1ccc(CNC(=O)C(=O)NCC2OCCN2C(=O)c2ccc(OC)cc2)cc1 (stereo unspecified) | -30.4% (inactive) |
| Cc1ccc(OCC(=O)NCCCNC(=O)c2ccco2)cc1C | -2.33% (inactive) |
| CC(=O)c1sc(N/N=C\c2ccc(C)cc2)nc1C | 72.3% (active) |
| O=C(CNC(=O)c1cccs1)N/N=C/c1cccc(Br)c1 | -5.46% (inactive) |
| CCCn1c(C)cc(C(=O)COC(=O)c2c(C)nn(-c3ccccc3)c2C)c1C | 37.3% (active) |
| CCOc1ccccc1NC(=S)N1CCN(c2cccc(C)c2C)CC1 | -4.41% (inactive) |
| COc1ccccc1-n1ccnc1SCC(=O)NC(C)(C)C | 18.7% (inactive) |
| CC(C)OCCCNC(=O)CN1C(=O)/C(=C/c2ccccc2F)Oc2ccccc21 | -4.44% (inactive) |
| CCOc1ccccc1NC(=O)Cn1ncc2ccc([N+](=O)[O-])cc21 | -3.64% (inactive) |
| CCc1nnc(NC(=O)/C=C/c2ccc(C)o2)s1 | 26.8% (inactive) |
| COC(=O)c1ccc(COC(=O)c2cnccn2)cc1 | 5.86% (inactive) |
| Cc1cccc(NC(=O)c2sc3nc4c(c(-c5ccco5)c3c2N)CCC4)c1 | -3.76% (inactive) |
| Oc1ccc(-c2csc(Nc3cccnc3)n2)cc1 | 121% (active) |
| Cc1ccc(Oc2cc(NC(=O)CCCn3nc(C)c([N+](=O)[O-])c3C)cc([N+](=O)[O-])c2)cc1 | 9.13% (inactive) |
| CC(NC(=O)C1CCCN(S(=O)(=O)c2ccc(-n3cnnn3)cc2)C1)c1ccc(F)cc1 (stereo unspecified) | -5.87% (inactive) |
| NC(=O)c1ccc(Nc2ccc3nonc3c2[N+](=O)[O-])cc1 | -16.8% (inactive) |
| CC(C)(C)SCCNC(=O)c1cccc([N+](=O)[O-])c1 | -40.1% (active) |
| NC(=O)c1cc(-c2cccnc2)nc2ccc(Br)cc12 | 20% (inactive) |
| O=C(NCCN1CCOCC1)c1ccc(/C=C2\Sc3ccccc3N(Cc3ccc(F)cc3)C2=O)cc1 | -4.17% (inactive) |
| CCN(CC)S(=O)(=O)c1ccc(NC(=O)CN(c2cccc(F)c2)S(C)(=O)=O)cc1 | -12.2% (inactive) |
| CCCNC(=O)CCc1c(C)nc2c(c(C)nn2-c2ccccc2)c1C | -16.2% (inactive) |
| O=C1CCN(CCc2ccccc2)CCN1CCOc1ccccc1 | 7.81% (inactive) |
| Cc1nc2cc(NC(=O)Nc3cccc(F)c3)ccc2n1C | 27.6% (active) |

From PubChem BioAssay AID2315 (National Center for Advancing Translational Sciences (NCATS), 2010)
